BAZ2B inh – qHTS Assay for Inhibitors of BAZ2B | Bromodomain adjacent to zinc finger domain protein 2B (Homo sapiens), Q9UIF8 | AlphaScreen BAZ2B-H3K14Ac peptide displacement | Potency, µM (doses to about 114 µM), for inactives: top-dose activity change, negative = inhibition, actives largely listed as inhibitors | 360,000 compounds, 4.4% hits | AID 504333, 2011; note: % is set by controls: 0 for no effect and ±100 for the full control effect; nearly all actives have a fitted effect of over 60% in size
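AlphaScreen displacement of biotin-H3(5-23)K14Ac peptide (50 nM final) from BAZ2B (50 nM final) in PBS pH 7.4, 0.01% Tween-20; complex preformed 30 min RT, then compounds (top 110 uM) 30 min RT, beads 20 min dark.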
JMJD2A Tudor inh – qHTS Assay for Inhibitors of JMJD2A-Tudor Domain. Lysine-specific demethylase 4A (Homo sapiens), O75164. AlphaScreen JMJD2A-Tudor / H3K4me3 peptide binding. Potency, µM (top dose mostly 114 µM), for the others: at the highest dose activity change, negative = inhibition, most hits filed as inhibitors. 390,000 compounds, 4.4% hits; note: % is set by controls: 0 for no effect and ±100 for the full control effect; nearly all actives have a fitted effect of over 50% in size
G9a inh – qHTS Assay for Inhibitors of Histone Lysine Methyltransferase G9a | AID 504332, 2011 | G9a H3K9 monomethylation, AlphaScreen, 2 h | 350,000 compounds, 8.8% hits | Histone-lysine N-methyltransferase EHMT2 (Homo sapiens), Q96KQ7 | Potency, µM (highest dose often 102 µM), for the others: top-dose activity, negative = inhibition, most hits filed as inhibitors; note: % is set by controls: 0 for no effect and ±100 for the full control effect; nearly all actives have a fitted effect of over 75% in size
Target sequence (Q96KQ7 913-1193 limits assumed): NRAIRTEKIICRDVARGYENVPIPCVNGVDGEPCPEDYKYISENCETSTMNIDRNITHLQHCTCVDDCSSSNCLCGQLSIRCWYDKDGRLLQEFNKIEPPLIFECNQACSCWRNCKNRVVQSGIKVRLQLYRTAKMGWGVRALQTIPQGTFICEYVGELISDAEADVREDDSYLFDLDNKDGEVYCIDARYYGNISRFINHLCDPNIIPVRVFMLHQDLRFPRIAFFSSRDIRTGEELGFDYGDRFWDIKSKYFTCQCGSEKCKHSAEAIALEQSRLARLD
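Step 1: enzyme (final 20 nM) with compound, 15 min RT. Step 2: substrate peptide 500 nM and SAM 20 uM, 2 h RT. Step 3: anti-H3K9me1 antibody and AlphaScreen beads, 10 min, then plate read.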
Sfp PPTase inh – qHTS Assay for Inhibitors of Bacillus subtilis Sfp phosphopantetheinyl transferase (PPTase) | Potency, µM, inactives show largest response in the series, negative = inhibition, usual class: inhibitors | AID 1490, 2009 | 310,000 compounds, 3.5% hits | Biochemical Sfp PPTase activity, qHTS;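 note: the enzyme is Sfp with the accession as filed and its product quenches rhodamine fluorescence; 0% = enzyme reaction without inhibitor and -100% = no enzyme wells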
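Buffer: 50 mM Hepes-Na pH 7.6, 10 mM MgCl2, 0.01% Nonidet P-40, 0.01% BSA. Enzyme 15 nM, pre-exposed to compound 15 min; substrates then added and fluorescence change tracked over 30 min.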
HP1b chromo inh – HTS for Inhibitors of HP1-beta Chromodomain Interactions with Methylated Histone Tails; AID 540317, 2011; AlphaScreen HP1-beta / biotin-H3K9me3 peptide binding; Chromobox protein homolog 1 (Homo sapiens), P83916; Potency, µM (series often up to 114 µM), for inactives: at the top dose activity change, negative = inhibition, usual class: inhibitors; 390,000 compounds, 0.56% hits; note: nearly all actives have a fitted effect of over 70% in size
Target sequence (P83916 whole entry, looked up): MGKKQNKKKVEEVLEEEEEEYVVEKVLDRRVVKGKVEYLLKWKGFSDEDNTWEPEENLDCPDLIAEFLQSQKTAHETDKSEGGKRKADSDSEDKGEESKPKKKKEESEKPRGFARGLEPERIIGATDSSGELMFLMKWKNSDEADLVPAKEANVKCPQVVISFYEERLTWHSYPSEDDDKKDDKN
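HP1-beta protein (50 nM final) preincubated 30 min at room temperature with biotinylated H3(1-18)K9me3 peptide (50 nM) in PBS pH 7.4, 0.01% Tween-20, then compound added for 30 min. AlphaScreen streptavidin donor/nickel chelate acceptor beads (10 ug/mL final), 30 min dark, luminescence read.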
* = called active by the depositor; ? = inconclusive; / = no result shown; ! = not confirmed by another sample; [ ] = another dose, or the depositor's remark. In the library only some 12% were active in any assay of this set; here they are far more common. Calls come from the whole dose curve; as a rule, active = well fitted curve in the direction sought with a large enough effect; inconclusive = small, poorly fitted or top-dose-only effect, or another doubt; inactive = no such curve, though single readings can be large; an effect the other way counts as inactive or inconclusive. Potency is the fitted concentration of half-maximal effect.

SMILES	BAZ2B inh	JMJD2A Tudor inh	G9a inh	Sfp PPTase inh	HP1b chromo inh
CN1/C(=C\C=C2C(=O)NC(=S)NC2=O)C(C)(C)c2ccccc21	?	-25.9%	?	-11.1%	-7.3%
COc1ccc(CNC(=O)CSCc2cnn(-c3ccccc3)c2-n2cccc2)cc1OC	28.2µM*	-30.2%	-40.4%[59 µM]	/	-12.7%
c1ccc2c(c1)cc1ccc3cccc4ccc2c1c34	/	87.7%	/	/	146.9%
O=C(Nc1ccc2c(c1)OCCO2)c1cccn(Cc2ccccc2)c1=O	-4.6%	-21.4%	-27.6%[59 µM]	/	41.6%
Cn1cc([N+](=O)[O-])c(C(=O)Nc2ccc3c(C(F)(F)F)cc(=O)oc3c2)n1	-13.2%	5.0%	28.4%	16.4%	34.2%
O=[N+]([O-])/C=C1\NCCN1Cc1ccc(Cl)nc1	4.5%	-12.4%	50.1µM*!	-10.2%	-25.1%
N#CC(C#N)=NNc1cccc(Cl)c1	/	/	/	56.2µM*	/
CCC(=NCc1cccnc1)c1c(O)n(-c2ccc(C)cc2)c(=O)[nH]c1=O	-3.6%	-16.6%	7.8%	15.0%	-6.9%
Cc1cc(C(=O)OCC(=O)Nc2ccccc2F)c(C)n1C1CC1	-38.8%	-24.0%	50.1µM*	/	0.6%
CN1CCC23CCCC[C@H]2C1Cc1ccc(O)cc13 (some centres undefined)	/	/	24.4%[12.7 µM]	/	/
O=C(N/N=C/c1c(O)n(C2CCCCC2)c(=S)[nH]c1=O)c1ccccc1	-0.8%	79.4µM*	?	25.6%	68.4%
O=c1[nH]c(=O)n(Cc2ccc(F)cc2)c(O)c1/C=N/Nc1ccccc1	-15.3%	-32.1%	10µM*	-8.1%	7.8%
O=C1NC(=O)N(CCC2=CCCCC2)C(=O)/C1=C/c1ccc(O)cc1	2.8%	-8.1%	?	44.7µM*	34.7%
O=C(CCl)c1ccc(Oc2ccc(C(=O)CCl)cc2)cc1	/	/	?	50.1µM*	/
CCN1CCN(Cc2ccc(C)cc2C)CC1	?	-16.9%	56.2µM*	7.6%	55.6%
CN(C)c1ccc(C=C2C(=O)NC(=S)NC2=O)cc1[N+](=O)[O-]	?	35.5µM*	7.08µM*	-87.1%	?
CCOc1cc(C=C2C(=O)NC(=O)NC2=O)cc([N+](=O)[O-])c1O	56.2µM*	/	/	35.5µM*	/
CN(C)P(=NC(=S)c1cccn1C)(N(C)C)N(C)C	?	39.8µM*	10µM*	-24.3%	-10.1%
O=C(COc1ccccc1)N1CCN(Cc2c[nH]c3ccccc23)CC1	/	7.94µM*	12.6µM*	1.1%	-17.6%
O=C1NC(=O)C(=Cc2ccccc2[N+](=O)[O-])C(=O)N1	/	-4.2%	/	/	7.7%
CCN1CCN(P2(=O)C=C(c3ccccc3)OC(c3ccccc3)=C2)CC1	-1.4%	?	1.6%[12.7 µM]	-9.6%	-5.0%
CCN1CCN(Cc2nc3ccc([N+](=O)[O-])cc3c(=O)n2-c2ccccc2F)CC1	2.1%	6.9%	?	-12.5%	22.5%
O=C(c1ccc(N2CCCCCC2)c([N+](=O)[O-])c1)N1CCC2(CC1)OCCO2	-23.7%	?	?	7.5%	0.2%
O=c1[nH]c(O)c(N=Nc2ccc(S(=O)(=O)N3CCOCC3)cc2)c(=O)[nH]1	-26.7%	-25.9%	12.6µM*	9.9%	36.6%
CN1C2CCC1/C(=C/c1ccccn1)C(=O)/C2=C\c1ccccn1	-23.9%	79.4µM*	?	?	-2.7%
SMILES	BAZ2B inh	JMJD2A Tudor inh	G9a inh	Sfp PPTase inh	HP1b chromo inh
COc1cccc(N2C(=O)CC(=O)NC2=O)c1	-7.1%	-24.6%	?	-22.0%	2.9%
COc1ccc2[nH]c(C)c(CCNCc3cc(OC)c4c(c3)OCO4)c2c1	44.7µM*	1.26µM*	?	/	?
O=C1NC(=O)C(=Cc2cccs2)C(=O)N1	/	0.0%	/	/	15.4%[57 µM]
COC(=O)c1cc(Oc2ccc(Cl)cc2Cl)ccc1[N+](=O)[O-]	/	/	/	-4.7%	/
COC(=O)C1=C(c2cccc(C#N)c2)C[C@@H]2CC[C@H]1N2C(=O)N1CCCC1	6.2%	2.1%	3.3%[2.33 µM]	/	30.2%
CCN1C(=O)NC(=O)/C(=C\c2ccc(N3CCOCC3)cc2OC)C1=O	-23.6%[57.1 µM]	/	-0.2%	-5.8%	/
CC(=O)n1cc(C=C2C(=O)NC(=O)NC2=O)c2ccccc21	-15.9%	?	10µM*	22.4µM*	32.4%
O=c1n(Cl)c(=O)n(Cl)c(=O)n1Cl	/	/	12.6µM*	-5.2%	/
O=C(O)/C=C\CO	/	/	/	16.4%	/
CN1CCc2cc3c(cc2C1)OCO3	/	-9.5%	/	/	33.2%
COC(=O)C1=C(C(=O)OC)C2OC1c1cc3ccccc3cc12	/	89.1µM*	/	/	1.2%
C=CCN1C(=O)NC(=O)C(CCc2ccncc2)(CCc2ccncc2)C1=O	-16.1%	-8.0%	/	11.4%	52.9%
COc1cc(OC)c(/C=C2\C(=O)Nc3ccccc32)c(OC)c1	44.7µM*	56.2µM*	?	/	?
COc1ccc(CNC(=O)C(NC(C)=O)C(C)C)cc1OC (centres undefined)	4.8%	-4.1%	-4.3%	9.8%	35.8%
COc1ccc2c(c1)c(C(=O)C(C)N1CCCCC1)c(C)n2C (centres undefined)	12.4%	11.2%	6.0%	-3.2%	24.9%
C[C@H]1[C@@H](O)[C@@H](C)/C=C\C=CCC\C=C/C=C\C=C/C=C[C@@H](O[C@H]2O[C@@H](C)[C@@H](O)[C@@H](N)[C@@H]2O)C[C@@H]2O[C@@](O)(C[C@@H](O)[C@H]2C(=O)O)C[C@@H](O)[C@@H](O)CC[C@@H](O)C[C@@H](O)C[C@@H](O)CC(=O)O[C@H]1C	/	/	23.7%[21.5 µM]	18.2%	/
c1ccc(CCCN2CCN(CCOC(c3ccccc3)c3ccccc3)CC2)cc1	/	56.2µM*	10µM*	-17.0%	4.4%
COC(=O)C1=C(c2cccc(OC)c2OC)C[C@@H]2CC[C@H]1N2C(=O)N1CCCCC1	/	-7.7%	/	/	50.0%
CC(=O)C1C(N2CC2)CC2C3CCC4=CC(=O)CCC4(C)C3CCC21C (centres undefined)	/	-16.7%	/	/	28.7%
O=C(COc1cccc(Cl)c1)N1CCN(CCc2ccncc2)CC1	-5.2%	-12.9%	3.7%[59 µM]	/	28.3%
Cn1c(O)c(C(=N)COc2ccccc2)c(=O)n(C)c1=O	5.7%	-7.3%	15.0%[0.0925 µM]	3.7%	21.4%
CCOc1ccccc1CNCCc1ccc2c(c1)OCO2	3.0%	-11.2%	13.2%	14.3%	21.3%
COc1ccc2[nH]c(C)c(CCNCc3cc(OC)c(OC)c(OC)c3)c2c1	79.4µM*	2.82µM*	22.4µM*	44.7µM*	?

Screening data as filed in PubChem BioAssay.
